From PubChem BioAssay
KCNH2 3.1 inh: qHTS for Inhibitors of KCHN2 3.1: Mutant qHTS. activity change, % (tested at about 1.8 µM). Potassium voltage-gated channel subfamily H member 2, brain isoform KCNH2 3.1 (human). 0.95% of 340,000 active. U2OS KCNH2 3.1, thallium flux FluxOr; hits give low values;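 active means maximum activity change below -70%; inconclusive means maximum activity change from -70% to -50%; inactive means maximum activity change above -50%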;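 further: thallium influx rate constant from kinetic fluorescence after stimulation buffer; on the % scale 0 is the no-effect control and ±100 the full control effect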
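Kinetic fluorescence (2 min after stimulation buffer) measures Tl+ influx through KCNH2 3.1 expressed by viral transduction in U2OS cells; the rate constant is normalized against DMSO controls serving as positive and negative references.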
ClpP mod: qHTS Assay for Activators of ClpP; 1.9% of 340,000 active; AID 651965, 2013; ATP-dependent Clp protease proteolytic subunit (Bacillus subtilis (strain 168)), P80244; Potency, µM (doses to about 57.5 µM), for the others: at the highest dose activity change, negative = active; purified B. subtilis ClpP, FRET peptide cleavage, 20 min; active means well fitted falling curve with a large enough effect; inconclusive means small, poorly fitted or top-dose-only effect; inactive means no such curve, though single readings can be large or run the other way; further: potency means the concentration at half of the fitted maximal effect; the source files actives as falling curves though it sought activators and does not explain the sign; nearly all actives have a fitted effect of over 65% in size
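Buffer: 100 mM Tris/HCl pH8, 100 mM KCl, 0.05% low protease BSA, 2.5% glycerol, 0.01% Tween-20. ClpP 10 microg/mL final; 20 min RT; delta FRET normalized to ADEP and DMSO controls.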
hERG WT inh: qHTS for Inhibitors of KCHN2 3.1: Wildtype qHTS. U2OS, BacMam KCNH2, thallium flux FluxOr; hits give low values. activity change, % at 1.84 µM. 0.37% of 340,000 active. AID 720551, 2013;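 active means maximum activity change below -70%; inconclusive means maximum activity change between -70% and -50%; inactive means maximum activity change above -50%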; further: on the % scale 0 is the no-effect control and ±100 the full control effect
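U2OS cells transduced with wild-type KCNH2 virus are loaded with FluxOr dye for 45 min, and thallium flux is measured in kinetic reads before and after stimulation buffer. Rate constants are normalized to DMSO controls.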
LDHA block: qHTS assay for inhibitors of human lactate dehydrogenase; purified LDHA, NADH/diaphorase-resazurin fluorescence; hits give low values; activity change, % (values are at about 110 or 230 µM); 0.15% of 480,000 active; AID 1347041, 2019; in the data active means activity change below about -30%; inconclusive means mostly about -25% to -30%;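 further: plate controls were DMSO wells for no effect and wells without enzyme for full effect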
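Resorufin fluorescence (ex540/em590), read at 0 and 20 min after diaphorase/resazurin addition, reports the NADH left after a 5 min room-temperature reaction of 2 nM human LDH5 with 0.06 mM NADH and 0.2 mM pyruvate.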
BCR signal inh: qHTS Assay to Find Inhibitors of Chronic Active B-Cell Receptor Signaling; ABC-DLBCL IkBa-CBG/CBR reporter, luminescence ratio, 4 h; Potency, µM (titrated, usually from 46.1 µM), without a hit: top-dose activity change, negative = inhibition, most hits filed as inhibitors; 0.05% of 340,000 active; AID 493014, 2011; active means well fitted inhibition curve with a large enough effect in the signal ratio, with a control signal flat, not every such curve was filed as active; inconclusive means small, poorly fitted or top-dose-only effect, or effect the other way, or a change in a side signal; the % refers to the signal ratio;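 further: potency means the concentration at half of the fitted maximal effect; plate controls were basal doxycycline-induced cells for no effect and cells given 10 µM MG132 for full effect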
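Doxycycline induced both beetle luciferases in TMD8 lymphoma cells; IKK-driven degradation limits the IkappaBalpha-fused green signal, while red luminescence normalises for cell number and nonspecific effects. Compounds tested up to 46 uM, 4 hrs.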
ALOX12 inh: Primary qHTS assay for inhibitors of human arachidonate 12S-lipoxygenase (ALOX12): Round 2 | Polyunsaturated fatty acid lipoxygenase ALOX12 (Homo sapiens), P18054 | 1.1% of 580,000 active | Potency, µM (titrated, usually from 108 µM), for inactives: at the highest dose activity change, negative = inhibition, actives largely listed as inhibitors | purified 12hLO, xylenol orange hydroperoxide absorbance; active means well fitted inhibition curve with a large enough effect; inconclusive means small, poorly fitted or top-dose-only effect, or another doubt; inactive means no such curve, though single readings can be large or run the other way; further: potency means the concentration at half of the fitted maximal effect; on the % scale 0 is the no-effect control and ±100 the full control effect
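Hydroperoxide product was detected by ferrous iron/xylenol orange as the 573 to 405 nm absorbance ratio. Arachidonic acid at 40 uM (final) was turned over for 30 min at room temperature by 150 nM human 12hLO, pH 7.0 Hepes buffer, after 15 min compound preincubation.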
Active calls of the source: *; ? = inconclusive; . = no result shown; ! = not active in a repeat; [ ] = dose if it differs, or a comment. In the library only some 3% were active in any assay of this set; here they are far more common.

SMILES	KCNH2 3.1 inh	ClpP mod	hERG WT inh	LDHA block	BCR signal inh	ALOX12 inh
Clc1ccc(Cl)c(-c2ccc(CNC3CN4CCC3CC4)o2)c1 (stereo not given)	.	.	.	15	.	8.9µM*
CCOC(=O)CC(SP(=S)(OC)OC)C(=O)OCC (stereo not given)	.	.	.	.	.	23µM*!
COc1ccc(C(=O)OC2CC[C@@]3(C)C4CCC5[C@]6(O)C[C@H](O)[C@@]7(O)C(CN8CC(C)CCC8[C@@]7(C)O)[C@]6(O)C[C@@]53O[C@]24O)cc1OC (stereo not given in full)	.	.	.	.	.	-1%
CN1CCNc2cc(Nc3ccc(F)c(Cl)c3)ncc2C1	.	.	.	.	.	-16%[176 µM]
Cc1cccc(N2C(=O)NC(=O)/C(=C\c3ccc(N4CCOCC4)cc3)C2=O)c1	-1	.	-4	-6	5%	?
Cc1ccc(S(=O)(=O)N2CN3CCN(C3)C2)cc1	-134*	1%	-131*	-3	3%	-3%
CN1Cc2ccccc2-n2ccnc2C12CCN(C(=O)c1cccc(C(F)(F)F)c1)CC2	.	.	.	.	.	14%
Oc1ccccc1/C=N/NP(=S)(c1ccccc1)c1ccccc1	0	1%	-3	-2	?	20%
CN1CCCC1c1ccc(=O)[nH]c1 (stereo not given)	7	32µM*	8	-10	.	-22%
NCCc1ccc(OC(F)(F)F)cc1	.	.	.	1	.	?
COCCN1C(=O)CS(=O)(=O)C12CCNCC2	.	.	.	.	.	51%
COc1ccc(-c2coc3cc(OCC(=O)N4CCN(C)CC4)ccc3c2=O)cc1	.	.	.	3	.	?
O=C(c1ccc(Cl)cc1)C1CCCN(Cc2cccc3ncccc23)C1 (stereo not given)	-5	-3%	34	-5	?	-19%
N#CC(C#N)=NNc1ccc(-n2ccc(C(F)(F)F)n2)cc1	0	.	-5	-1	?	28µM*
COC1C(O)C(C)OC(OC2CCC3(C)C(CC[C@@H]4[C@@H]3CCC3(C)C(C5=CC(=O)OC5)C(O)CC43O)C2)C1O (stereo not given in full)	.	.	.	3	.	?
O=c1c2ccccc2nc(/C=C/c2ccc(O)cc2)n1-c1ccc(O)cc1	17	-7%	2	-2	?	-23%
COc1cc2c(cc1CCc1ccccc1)N([S+](=O)([O-])c1ccc3c(c1)CCO3)CC21CCN(C(C)=O)CC1	.	.	.	.	.	-9%
CCOC(=O)CC(SP1(=S)OCC2(CCCCC2)CO1)C(=O)OCC (stereo not given)	-12	28µM*	12	-5	.	-20%
Nc1c(C(=O)NCCCc2ccccc2)c2nc3ccccc3nc2n1Cc1cccs1	-2	?	-10	18	-4%	?
CC=C(C)C1(CCC)C(=O)NC(=S)NC1=O	-3	?	8	0	.	32µM*
COc1cc2c(cc1OCc1ccccc1)NC(=O)C21CCN(C(=O)c2ccccc2)CC1	.	.	.	.	.	0%
O=C(c1ccc(Cl)cc1)N1CCC2(CC1)OCCO2	-6	-1%	-7	-5	1%	20%
CCCCNC(=O)c1c(N)n(Cc2ccc3c(c2)OCO3)c2nc3ccccc3nc12	1	10µM*	-8	17	6%	1%[57.4 µM]
NCC(c1ccc(Cl)cc1)N1CCCC1 (stereo not given)	.	.	.	-4	.	?
CCOC(=O)c1c(C)n(Cc2ccccc2)c2ccc(O)cc12	-7	.	-1	29	?	?
SMILES	KCNH2 3.1 inh	ClpP mod	hERG WT inh	LDHA block	BCR signal inh	ALOX12 inh
CCOC(=O)C1=C(NC(=S)NC(=O)c2ccccc2)c2ccccc2CC12CCCC2	-32	.	-13	-12	?	20µM*
COC(=O)C1=C(c2ccc(F)cc2OCc2ccccc2)C[C@@H]2CC[C@H]1N2C(=O)NCCOc1ccc(OC)cc1	-87*	1%	2	4	7%	1%
CCN(CC)C(=O)c1ccc(NC(=O)CSc2ccc3ccccc3n2)cc1	.	.	.	1	.	-22%
COc1cccc(-n2c(/C=C/c3ccc(O)c(O)c3)nc3ccccc3c2=O)c1	-4	.	-9	19	?	32µM*
CNCC/C=C\c1cccnc1	.	.	.	.	.	25µM*
O=C(Cc1ccccc1)N1CCN(CCCc2ccccc2)CC1	-23	0%	28	?	0%	0.89µM*
COc1ccc(-n2c(/C=C/c3ccc(O)cc3)nc3ccccc3c2=O)cc1	-22	-7%	-93*	-6	?	0%
COc1ccc([N+](=O)[O-])cc1	.	.	.	19	.	?
COC(=O)c1nc(-c2ccc3c(n2)C(=O)C(N)=C(OC)C3=O)c(N)c(-c2ccc(OC)c(OC)c2O)c1C	13	.	3	28	?	16µM*
O=C(Nc1ccc2nc(SCC(=O)N3CCCc4ccccc43)sc2c1)c1ccccc1F	.	18µM*	.	-3	.	-12%
Cc1cccc(N2C(=O)/C(=C/N3CCN(C(=O)c4ccco4)CC3)C(=O)NC2=S)c1	-15	16µM*	-15	-3	3%	?
CCOC(=O)c1cccc(C2=C(CNC(=O)c3ccc([N+](=O)[O-])cc3)[C@H]3CC[C@@H](C2)N3Cc2ccccc2)c1	-113*	-3%	-76*	3	.	?
CCN1C2CCC1CN(C(=O)c1ccncc1)C2	.	.	.	.	.	2%[12.5 µM]
Cc1oc2cc(OCC(=O)N3CCN(C)CC3)ccc2c(=O)c1-c1ccccc1	.	.	.	2	.	?
CN1CCCCC1c1cccnc1 (stereo not given)	.	.	.	.	.	12%
Cc1ccc(-c2nc(N3CCOCC3)s[n+]2-c2ccccc2)cc1	1	?	6	-1	1%	20µM*
CC[C@H]1CN2CC[C@H]1C[C@@H]2CNCc1cc2ccccc2o1	.	.	.	.	.	52%[176 µM]
CC(=O)N1CCC2(CC1)CC(=O)c1cc(OCC(=O)N3CCN(C)CC3)ccc1O2	33	20µM*	3	-1	-11%	-13%
COc1cc2c(cc1-c1ccc(O)c(F)c1)NC(=O)C21CCN(C(C)=O)CC1	.	.	.	.	.	17%[176 µM]
CCOP(=O)(OCC)C(NC(=O)c1ccccc1)=C(Cl)Cl	-41	1%	-3	3	4%	1%
COc1cc2c(cc1Oc1ccccc1)NC(=O)C21CCN(c2cnccn2)CC1	.	.	.	.	.	-26%[176 µM]
